# Laboratory results taken from the supplement of paper PMC6555819.
# Legend:
# Test in all cases: PBM binding z-score (relative to random genomic background probes); higher = stronger binding; sequences stand for … in GC…GCGATTGACAGCGTAGAATGAAGG
# [1] = tested on: RARb homodimer (NR concentration 270 nM)
# Outline: (§1)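 Custom Agilent 4×180K protein-binding microarrays carried double-stranded probes. Their 34-nt variable regions held direct-repeat seeds, single-nucleotide variants, half-site ablations and random human genomic background sequences. Arrays were incubated 1 h with ligand-free nuclear receptor dimers in PBS pH 7.4, 2% milk, 0.02% Triton X-100, 1 mM DTT, 0.2 mg/mL BSA and 0.4 mg/ml salmon testes DNA. Antibodies against each partner (one per run) detected binding, and scanned fluorescence was regression-normalized. Binding z-scores use random background probes as reference.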
# [2] = tested on: RARg:RXRa (NR concentration 270 nM, RXRa partner concentration 90 nM)
# Outline: as §1
# [3] = tested on: RARg homodimer (NR concentration 270 nM)
# Outline: as §1
# [4] = tested on: RXRa DBDmut IVT, anti-RXR (DBD mutation: RXRa K156A/R161A, NR concentration 90 nM)
# Outline: as §1
# [5] = tested on: RXRa homodimer (NR concentration 180 nM)
# Outline: as §1
# [6] = tested on: THRa:RXRa (NR concentration 90 nM, RXRa partner concentration 90 nM)
# Outline: as §1
# [7] = tested on: THRa homodimer (NR concentration 90 nM)
# Outline: as §1
# [8] = tested on: VDR homodimer (NR concentration 270 nM)
# Outline: as §1
Sequence,PBM binding z-score [1],PBM binding z-score [2],PBM binding z-score [3],PBM binding z-score [4],PBM binding z-score [5],PBM binding z-score [6],PBM binding z-score [7],PBM binding z-score [8]
CCTAGTTGGTCAAGGACACACACGCTATAGGTAC,1.47,1.19,1.81,0.547,0.578,2.95,2.82,1.33
GATACAGGGTCAAGGCGAGAGTACGCGTATTGAT,3.23,5.39,4.87,2.77,5.61,3.32,1.11,2.48
ATCGAAAGGTCGACGAGGTGAGGATACACCGTTT,3.11,4.27,4.37,1.15,4.45,4.09,2.24,1.2
TCTCGGAGGACACGACGGTCAGAGCTTTCCAGAG,1.53,0.617,1.65,0.193,0.0986,1.33,0.161,-0.222
TTACCAAGGTGAAAGGTCGTTAATGCACGCCTTG,2.23,3.93,2.08,0.25,5.05,3.23,0.834,0.976
CCTTACGGGTCGCGAGGTTATAGCACGACGAGCG,1.57,3.39,2.09,0.0933,4,2.25,0.349,0.904
CTCGAAAGTTCGGTTGAGGTGAGTATACGGATAA,1.12,0.738,0.973,1.24,0.161,4.57,1.37,0.742
AGTCAAAGTTCTGGACGAGGTAACGTAAAGCACG,-0.148,0.171,0.32,-0.639,0.0678,1.41,0.761,-0.322
TTACCAAGGTGAGCTGAGGTCGCTGATCCAACTC,1.76,1.33,1.22,-0.393,1.2,4.95,2.17,0.556
GATGCAGGGTCAAGGCCAGAGTACGCGTATTGAT,3.44,5.2,4.79,1.98,5.72,3.46,0.878,1.78
GCTAGCAGGCCATTAGGGTCACTCAATGACGGGC,2.83,2.53,2.08,0.0923,2.42,3.37,2.03,1.91
TTACCAAGGTGAATGGTCGTTGATGCACGCCTTG,0.707,0.538,0.576,-0.0991,0.73,1.47,0.775,0.132
GCTATTAGTTGAAGGGGCAACCGAATGATTCTCG,0.855,0.206,0.529,0.928,0.206,0.0187,-0.194,0.212
GCAGACAGGTGAAACGCAGGGAACTCAGGGTGGC,-0.128,0.193,0.108,-1.09,0.587,0.258,-0.443,-0.619
CGGCAAAGTTCAACTAAGGTAACGTAAAGCACGC,4,5.78,6.69,4.36,5.14,5.16,1.33,3.51
CCATACGGGTCAAGGTTATAGCACGGGTGGTACG,3.43,4.7,4.33,0.452,4.65,2.85,0.691,1.15
GCATATAGGTAATACAAGGTGAACGTCCGATTGT,0.986,0.615,0.716,0.418,0.745,4.18,1.38,0.386
TAACCTAGGTCATTCAGGGGCCAGTATAGAAAGC,3.95,6.73,5.25,2.62,3.87,3.83,1.26,2.58
CCTAGTTGGTCAAGGTCACAAACGCTATAGGTAC,4,4.1,4.24,1.87,4.02,4,3.57,3.9

Sequence,PBM binding z-score [1],PBM binding z-score [2],PBM binding z-score [3],PBM binding z-score [4],PBM binding z-score [5],PBM binding z-score [6],PBM binding z-score [7],PBM binding z-score [8]
TAGCCTAGGTCATTGGGCCAGTCTAGTACGCATC,2.48,3.76,3.79,1.52,2.52,2.67,0.501,0.896
GCTGCTAGCTCAACTGATGGTCAGCTAAAGCTCG,-0.699,-0.731,-0.78,-0.306,-0.88,-0.877,-1.48,-1.04
AGTCAAAGTTCAGGAGGAGGTAACGTAAAGCACG,3.59,5.4,4.92,3.04,3.26,2.88,0.548,2.16
GCACACAGGTGAAACGCAGGTAACTCAGGGTGGC,0.327,1.15,0.263,-0.192,0.954,1.47,-0.486,-0.299
TCTAGTTGGTCACGGAGGTCACACTCGACGGGTA,4.42,4.61,4.99,1.2,4.54,3.59,2.56,2.99
TAGCCTAGGTCAGATCGGGCCAGTATGCGCTATA,2.29,2.85,3.88,-0.301,1.48,4.04,0.0471,-0.51
CCAGATAGGTGAAAGGTAACTCAGTCTGGTACGC,1.04,1.53,0.944,0.181,2.46,0.97,0.0815,0.348
TCACCAAGGTGAGCTGAGGTCGTTGATCCAACTC,1.5,1,0.829,0.546,1.28,4.7,1.49,1.64
CCGGCTAGGTCAATGGTCAGCTAAAGCAGCTCGC,3.19,3.59,4.45,1.33,2.4,2.16,0.768,0.413
CCTACTGGGCCAAGGTCATTGGTCAGTCAAAGCA,3.51,3.85,3.86,0.988,3.73,3.48,2.62,3.41
CGAACTAGGTCAAGGACAGTGACTCTCCGCACGC,3.26,3.85,4.74,1.45,2.69,3.31,2.26,0.341
CCTCCTGGGCCATTCAGAGGTCATTGATCATATG,4.15,4.79,3.13,0.494,4,3.3,1.39,3.92
TCATATAGGTAAATGCTAGGTGAAAGCCCGATCT,0.272,0.503,0.325,1.5,0.914,1.29,0.116,-0.161
CGAACTAGGTCATCCACGACAGTGAATACATTGA,2.85,3.96,4.77,2.28,2.9,2.79,1.22,1.44
CCTTACGGGACACGAGGTTATAGCACGACGAGCG,1.03,1.49,1.14,-0.0752,1.19,1.77,0.83,0.544
CCTATTAGTTGGCCATAAGGGCAACCGAAGCTCG,1.46,0.564,0.624,0.223,0.155,1.3,0.895,0.172
GCTCGGAGGACCAGGTCAGAGCTTTGTCCGTAGA,1.34,0.802,0.461,-0.305,0.617,1.73,0.402,-0.425
CCCACTGGGCCAAAGGTCATTGATTCCAATGCTC,4.72,5.82,4.39,0.468,6.2,3.27,0.821,2.28
TCTATTTGGTCACGGAGGTCACACACGACGGGTA,4.61,4.91,5.19,1.87,5.34,3.82,3.38,3.22

Sequence,PBM binding z-score [1],PBM binding z-score [2],PBM binding z-score [3],PBM binding z-score [4],PBM binding z-score [5],PBM binding z-score [6],PBM binding z-score [7],PBM binding z-score [8]
ATCTCTAGGTAAGACTCAGTTCAGTCAAGAACGC,0.982,0.387,0.453,0.696,0.195,1.18,0.902,1.48
CAAACTAGGTCACGAAAGGTCTAAGTCGAATGAC,3.98,5.04,5.84,1.6,4.23,4.1,1.73,0.873
ACTATTAGTTGAGAGGAGGGCAACCGATAGGTTG,1.1,0.586,0.81,0.0671,0.396,1.32,-0.435,0.461
AGTCAAAGTTCAGGACGAGGTAACGTAGAGCACG,3.39,4.8,4.77,2.61,3.06,4.07,1.71,2.15
CGAACTAGTTCATCCAGGACAGTGAATACATTGA,0.846,1.12,1.39,3.28,0.593,2.23,1.07,3.24
CCTCGGAGGACAGAAAGTCAGAGCTGTCCGCTTT,-0.167,-0.265,0.0547,-0.146,-0.788,-0.441,-0.747,-0.657
GTACCAAGGTGGATAGGTCGTTGATGAGTAGGCG,0.625,0.328,0.275,-0.726,0.461,-0.0275,-0.612,-0.371
CCGACTGGGGCATATGGTTACCATAAGCCAGCCC,-0.243,-0.00585,0.046,-0.59,0.109,-1.07,-0.688,-0.752
ATATGTAGGTTATCGGCTCATTCAGTTTGCGCAT,0.158,0.446,0.752,0.79,0.927,0.266,0.293,0.816
CGAACGAGGGCATGAGTCGATAGCAAATGCCGAT,0.648,0.901,1.41,1.99,0.869,0.888,-0.267,0.974
ACTTACGGGTCAACGAGGTTATGGCACGCGTATA,3.9,5.75,5.68,2.65,6.57,4.04,1.32,3.94
CCTTCTGGGCCACGAAAGGTCATTGATTCAGTGA,4.62,4.94,4.61,0.819,5.38,4.04,0.878,2.42
TTATATAGGTAAAGGTGAAAGTCGAACGATATGA,1.64,1.68,1.27,-0.41,2.15,1.44,-0.395,-0.389
ATCGAAAGGTCGAGGTGAGGATAGAGAAAGGGAA,3.07,4.35,4.28,0.642,4.31,3.87,1.64,0.466
CGTCAAGGTTCAAGGTAACGTAACAGAAAGCAGC,1.73,3.11,2.71,4.1,3.11,2.61,1.01,3.6
TCATATAGGTAAAACGTGAAAGTCGGTGTGGTAA,-0.166,0.237,-0.0627,1.62,0.564,0.025,-0.0697,0.126
ACAGACAGGTGATGAAGGTCACTCAGGCTATCAT,3.75,3.15,2.94,0.355,2.67,2.81,0.677,1.51
CTCTAAAGGTCGGTTGAGGTGAGTATACGGATAA,2.4,3.06,3.15,1.52,2.44,5.16,1.17,0.546
